Assay results published in PubChem BioAssay (NCI).
Compounds without any hit were thinned out: in the full panel of roughly 83,000, 20% have a hit.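 Step 1: grow cells in 96-well plates. Step 2: add test compound at a single concentration. Step 3: incubate 48 h. Step 4: record percent growth.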 Values without a mark were called inactive. Calls of active or inactive are those of the source. How the source made its calls: active means growth percent below 10; inactive means the rest.

Assays:
Assay in all cases: NCI-60 one-dose screen, 48 h (100 = growth as untreated, 0 = no growth, -100 = all killed)
HCT-15 colon = details: 10 µM unless noted
HT29 colon = details: 10 µM unless noted
SNB-75 CNS = details: 10 µM unless noted
SNB-19 CNS = details: 10 µM unless noted
U251 CNS = details: 10 µM unless noted
PC-3 prostate = details: 10 µM unless noted
LOX IMVI melanoma = details: 10 µM unless noted
SK-MEL-28 melanoma = details: 10 µM unless noted
SK-MEL-2 melanoma = details: 10 µM unless noted
SN12C renal = details: 10 µM unless noted
UO-31 renal = details: 10 µM unless noted
TK-10 renal = details: 10 µM unless noted
ACHN renal = details: 10 µM unless noted
HL-60(TB) leukemia = details: 10 µM unless noted
CCRF-CEM leukemia = details: 10 µM unless noted
SK-MEL-5 melanoma = details: 10 µM unless noted
UACC-62 melanoma = details: 10 µM unless noted
EKVX NSCLC = details: 10 µM unless noted
CAKI-1 renal = details: 10 µM unless noted
A498 renal = details: 10 µM

SMILES	growth (HCT-15 colon)	growth (HT29 colon)	growth (SNB-75 CNS)	growth (SNB-19 CNS)	growth (U251 CNS)	growth (PC-3 prostate)	growth (LOX IMVI melanoma)	growth (SK-MEL-28 melanoma)	growth (SK-MEL-2 melanoma)	growth (SN12C renal)	growth (UO-31 renal)	growth (TK-10 renal)	growth (ACHN renal)	growth (HL-60(TB) leukemia)	growth (CCRF-CEM leukemia)	growth (SK-MEL-5 melanoma)	growth (UACC-62 melanoma)	growth (EKVX NSCLC)	growth (CAKI-1 renal)	growth (A498 renal)
COc1ccc2c(c1)c(-c1nc(-c3c[nH]c4ncccc34)cs1)cn2CCN1CCOCC1	31.4%	45.8%	49.7%	67%	45.6%	34.1%	45.4%	68.4%	61.3%	43.6%	15.4%	42.3%	36.5%	61%	41.6%					
C=CCCCCCCCCC(=O)[O-].C=CCCCCCCCCC(=O)[O-].[Zn+2]	101%	105%	103%		89%	85.7%	90.5%	104%	111%	101%		115%	101%	95.1%	104%	113%	99.4%	98.7%	90%	92.7%
Cc1ccc2c(C(C[N+](=O)[O-])c3cccs3)c(-c3ccccc3)[nH]c2c1 (stereo not given)	20%	9.87% (active)	-37.2% (active)	37.8%	21%	28%	31.7%	49.4%	20.7%	32%	34.8%	64.7%	33.8%	0.431% (active)	15%			35.9%	2.76% (active)	-19.6% (active)
COc1cc(/C=C\c2cc(OC)c(OC)c(OC)c2)cc(N/C=C\C(=O)c2cc(OC)c(OC)c(OC)c2)c1OC	19.6%	3.93% (active)	-6.67% (active)	43.4%	31%	21.1%	28.6%		15.9%		22.3%	55.1%	28.9%		8.89% (active)		16.8%			-12.4% (active)
CC(=O)[O][Hg][c]1c(N)c(C)cc(C)c1F	-14.2% (active)	10% (active)	32%	112%		51.9%	-70.1% (active)	-39.1% (active)	11.6%	5.86% (active)	35.1%	97.4%		-12.7% (active)	-6.01% (active)	41%	27.8%		45.8%	101%
COC(=O)[C@]12CCC(C)(C)C[C@H]1[C@H]1C(=O)C[C@@H]3[C@@]4(C)C[C@@]5(CC(C)(C)[C@@H]4CC[C@@]3(C)[C@]1(C)CC2)OO[C@@](C)(C(F)(F)F)O5	95.3%	102%	74.9%	91.7%		86.7%	95.7%	107%	92.3%	92.4%	87.8%	95.7%	93.6%	101%	94.8%		84.3%		68.7%	
COc1ccc(-n2c(C)nc3cc(OC)c(OC)cc3c2=O)cc1OC	111%	106%	92.2%	102%	94.4%	101%	101%	109%		105%	94.4%	102%	109%	100%	98.1%		104%	108%	97.3%	95.8%
CC(=O)C(c1c(O)c2ccccc2oc1=O)c1cc(=O)oc2c1ccc1ccccc12 (stereo not given)	101%	109%	67.8%	90.7%	91.5%	85.7%	96.6%	110%		87.1%	80.3%	116%	101%	96.9%	94.5%		91.1%	92.1%		79.8%
C[N+]12CN3CN(CN(C3)C1)C2	110%	99.3%	46.8%		100%	81.3%	99.7%	106%	96.2%	112%	95.5%	128%	108%	142%	73.8%	112%	104%	96.4%	83.6%	109%
Cc1ccc(C(=O)NCCCOc2ccc(N)cc2Cl)cc1S(=O)(=O)F	89.4%	101%	75.1%	95.1%		105%	85.5%	104%	78.7%		70.7%	97.1%	105%	98.8%	88.7%	97.2%	100%		92.5%	82.4%
Cc1ccc(S(=O)(=O)F)cc1C(=O)O	102%	100%	76.8%	97.5%		110%	102%	110%	105%	99.1%	91.9%	107%	101%	104%	97.2%	102%	109%		93.9%	132%
CC(=O)/C=C/c1ccc2c(c1)OCO2	99.7%	106%	79.2%	84.6%		95.8%	109%	107%	107%	98.1%	100%	99.7%	97.5%	104%	94.1%	100%	90.2%		91.5%	118%
COc1ccc(C(=O)c2sc3nc4c(cc3c2N)N2CCC4CC2)cc1OC	96.4%	105%	83.9%	108%	84.9%		85.4%	96.1%		93.4%	52.8%	91.7%	81.8%	94.5%	74.7%	48.2%	89.9%		79.7%	116%
CNC(=O)Oc1ccc(N(C)C)cc1C(C)C	102%	98.2%	66.5%	101%	101%		105%	101%	103%	98.2%	88.7%	95%	99.4%	130%		99.4%	102%	95.5%	40.9%	101%
N#CC1C(C#N)C2CCC1C1C2N1c1ccccc1 (stereo not given)	97.9%	114%	87.1%	104%	111%		103%	106%	106%	99.5%	72.3%	106%	97.4%	91.7%	82.9%	104%	105%	97.5%	98.9%	
C=C1C(=O)O[C@H]2[C@H]1CC/C(COC(=O)C(=O)c1cn(Cc3ccccc3)c3ccccc13)=C\CC[C@@]1(C)O[C@@H]21	-45.6% (active)	-40.2% (active)	-75.2% (active)	3.39% (active)	-88.7% (active)	-57.9% (active)	-93.3% (active)			-70.3% (active)	-91.3% (active)	-62.2% (active)	-61.5% (active)	-26.6% (active)	-30.6% (active)		-87.4% (active)	-40.7% (active)	-34.6% (active)	52.4%
COC(=O)[C@@H](NC(=O)c1cn(CCC2CCCCC2)c2ccccc12)C(C)(C)C	59.9%	69%	71.2%	97.5%	72.6%	49.7%	54.2%	85.8%	78.1%	65.7%	39.2%	77.8%	59.5%	60%	72%			58.6%		84.2%
CC[C@H](C)[C@H](NC(=O)NC(C)(C)C)C(=O)N(C)[C@H](C[C@@H](OC(C)=O)c1nc(C(=O)N[C@@H](Cc2ccccc2)C[C@H](C)C(=O)OC)cs1)C(C)C	9.49% (active)	5.85% (active)	34.1%	47.6%	11.5%	11.3%	16%	53.2%	47.3%	12.1%	45.4%	49.5%	22.7%	-14.6% (active)	10.7%			29.4%	22.2%	-10% (active)
